Here are results for 40 compounds from PubChem BioAssay (EPA / NIEHS).

Structures are written as SMILES. Calls of active or inactive are those of the source. The calls were made as follows: active = hit-call score of the fitted dose curve at least 0.9, where 1 is the maximum; inactive = score below 0.9.

Read-out in this experiment: Glutamate-cysteine ligase regulatory (GCLM), GCLM (gene 2730)
The experiment is described as follows: LTEA_HepaRG_GCLM: Life Technologies and Expression Analysis (LTEA) Assay for Glutamate-cysteine ligase regulatory (GCLM) using HepaRG (AID 2283500). The conditions noted are these: mRNA level, 48 h; actives raise or lower the signal. As for the experimental part: LTEA_HepaRG is a cell based, multiplexed-readout assay that uses HepaRG, a human liver cell line, with measurements taken at 48 hours after chemical dosing on a 96-well plate.LTEA_HepaRG_GCLM is one of 102 assay component(s) measured in the LTEA HepaRG cell culture assay. It is a marker of Cell proliferation, survival, death.Data from the assay component LTEA_HepaRG_GCLM was analyzed into 1 endpoint. This assay endpoint, LTEA_HepaRG_GCLM, was analyzed with bidirectional fitting relative to DMSO as the negative control and baseline of activity. Using a type of inducible reporter, measures of mRNA induction for gain or loss-of-signal activity can be used to understand regulation of transcription factor activity. To generalize the intended target to other relatable targets, this assay endpoint is annotated to the ligase intended target family, where the subfamily is C-N ligase.
A total of 1060 chemcials from the ToxCast library were tested in eight-point concentration-response experiments. Cell culture and cytotoxicity assays were conducted at Thermo Fisher Scientific's Custom Services facility (Madison, WI). A single lot of human HepaRG cells (Thermo Fisher Scientific, Frederick, MD) was used for the cell culture experiments. 96-well format collagen type I coated plates of human HepaRG cells were prepared using established methods. Briefly, cryopreserved HepaRG cells were thawed, plated at a density of approximately 100,000 cells/well in HepaRG Thaw, Plate, and General Purpose media (HPRG770, Thermo Fisher Scientific), and incubated for 48 hours. 0.5% DMSO was selected as vehicle control to balance the requisite need of DMSO in HepaRG cultures to maintain differentiation (for example, baseline metabolism, proportions of hepatocytes vs. cholangiocytes), while enabling further hepatic receptor pathway activation (for example, PXR and CAR) in response to chemical exposure. 48 hours after plating, the culture medium was replaced with HepaRG Serum-Free Incudtion Media. Cells were exposed to each test chemical in duplicate and maintained in CO2 incubators for another 48 hours. Chemical plates were thawed to room temperature and 200x concentrations of treatment groups were prepared. 8-point conentration-reponse curves were made with the highest exposure at 100 uM, followed by half-log dilutions, all in 0.5% DMSO. Each test plate contained variouse controls, induction positive controls (1mM phenobarbital), cytotoxicity positive controls ([…] aflatoxin B1), vehicle controls (0.5% DMSO), and total lysis controls (0.5% DMSO). Cell morphology images were taken using an Essen IncuCyte FLR automated microscope, with six 96-well plates imaged in about 24 minutes. Images were captured and exported and JPEG files. Spent culture media was transfered to black-well plates for the LDH assay, and remaining media was sorted at -80 C for later use. Cells were treated with RLT buffer and frozen until shipped for gene expression analysis. Total RNA was isolated from the cell suspension in 75 uL of Buffer RLT (Qiagen, Germantown, MD 20874) by Quintiles/Expression Analysis (Durham, NC) using a custom isolation procedure. Total RNA from each plate well was transferred to a preamplification plate. Fluidigm's 96.96 Dynamic ArrayTM (Fluidigm, Amsterdam, the Netherlands) technology was used for gene expression analyses by quantitative reverse transcription polymerase chain reaction (qRT-PCR, performed by Quintiles/Expression Analysis, Durham, NC)89. Standard TaqManTM Assays (Applied Biosystems/ThermoFisher Scientific, Foster City, CA) were used to assess the expression of 93 genes selected based on their selectivity and sensitivity to important hepatic receptors known to be modulated by environmental chemicals; importance in human hepatocyte functionality; and hepatotoxicity. […]
As for `CCCCCCC(C=O)=Cc1ccccc1`, the compound was called inactive. As for `COC(=O)CCCC(=O)OC`, the call was inactive. The result for `NC=O` reads “inactive”. Then `CCCCCCC(CCCCCCCCCCC(=O)OCC(COC(C)=O)OC(C)=O)OC(C)=O` (stereo not given), with “inactive”.

Take `O=C1O[C@H]([C@H](O)CO)C(O)=C1O`: the call was inactive. With `O=C(O)CN(CC(=O)O)CC(=O)O`, the result was inactive. Then `N[C@@H](Cc1c[nH]c2ccccc12)C(=O)O`, with “inactive”. Then `CC(C)c1cccc(C(C)C)c1NC(=O)NS(=O)(=O)c1cc(C(C)(C)O)co1`, with “inactive”; and `CC(C)NCC(O)c1ccc(O)c(O)c1` (stereo not given), with “inactive”; and `C#CC(O)C(CC)CCCC` (stereo not given), with “inactive”. Take `O=C1CCCCC1`: the call was inactive. Then `CC(=O)OCC(COC(C)=O)OC(C)=O`, with “inactive”; and `CC(=O)S[C@H](C(=O)N[C@H]1Cc2ccccc2[C@H]2CCC[C@@H](C(=O)O)N2C1=O)C(C)C`, with “inactive”; and `CC(=O)[C@@]1(O)CC[C@H]2[C@@H]3CCC4=CC(=O)CC[C@]4(C)[C@H]3CC[C@@]21C`, with “inactive”. As for `CCCCCCCCCCCCCCCCO`, the result was inactive.

As for `Cn1cnc2c1c(=O)[nH]c(=O)n2C`, the call was inactive.

In the case of `O=C1c2c(O)cccc2Cc2cccc(O)c21`, the result was inactive. The result for `COc1ccc(OC(F)(F)F)cc1CN[C@H]1CCCN[C@H]1c1ccccc1` reads “inactive”; that for `CC(N)=O`, “inactive”; that for `CN(C)CCCN1c2ccccc2Sc2ccc(Cl)cc21`, “inactive”.

`CC(C)(C)c1ccccc1`: the outcome was inactive.

Consider `CC(COCC(C)OC(=O)c1ccccc1)OC(=O)c1ccccc1` (stereo not given), for which the call was inactive. Then `NC(=Nc1ccccc1)Nc1ccccc1`, with “inactive”. The result for `O=C1NC(=O)C(c2ccccc2)(c2ccccc2)N1` reads “inactive”; that for `CCCCCCCC(=O)OC`, “inactive”; that for `OCC(CO)n1cnc(-c2ccc(F)cc2)c1-c1ccnc(Oc2ccccc2)n1`, “inactive”. The result for `CC(=O)O` reads “inactive”; that for `CCCC[C@H]1CN(CC2CCOCC2)C(=O)OC12CCN(C1(C)CCN(C(=O)c3c(C)ncnc3C)CC1)CC2`, “inactive”.

`CCc1nc(N)nc(N)c1-c1ccc(Cl)cc1`: the compound was classed as inactive.

Take `CN(C)CCCN(C)CCCN(C)C`: the compound was classed as inactive. The result for `O=C(N[C@@H](c1ccccc1)[C@@H]1CCCCN1)c1cccc(C(F)(F)F)c1Cl` reads “inactive”; that for `CC(=O)OC1CC(C)OC(C)O1` (stereo not given), “inactive”.

In the case of `S=c1[nH]c2ccccc2s1`, the outcome was inactive. Take `CCC(C)N(C)C(=O)c1cc2ccccc2c(-c2ccccc2Cl)n1` (stereo not given): the compound was called inactive.

With `CCCCOC(=O)CCCCC(=O)OCCCC`, the compound was called inactive.

Regarding `Cc1cn([C@H]2C=C[C@@H](CO)O2)c(=O)[nH]c1=O`, the compound was called inactive. Consider `O=C(O)CC(O)(CC(=O)O)C(=O)O`, for which the outcome was inactive.

With `c1ccc2occc2c1`, the call was inactive.

With `CC(=O)CC(c1ccccc1)c1c(O)c2ccccc2oc1=O` (stereo not given), the call was inactive. `Oc1ccc(O)cc1`: the compound was called inactive.
